In ChEMBL document CHEMBL3988442, “University of Dundee, Small-Polar-MMV Screening Library” (2021):
Screen size: about 48,000 compounds; about 13,000 (27%) showed an effect of 50% or more. The list shows a part of the results.

What follows are molecules tested on Wolbachia pipientis (assay: Anti-Wolbachia Cell-Based Screen). Settings: 5 µM.
Format: functional
Set-up: scale not given: in the data most compounds retested in dose-response had high values

SMILES	Percent Effect [%]
O=C(c1ccncc1)N1CCC2(CC1)CC(Oc1cccnc1)CO2 (stereo not given)	-1.534
CSC1=Nc2c(cnn2-c2ccc(Cl)cc2)C2=NCCCN12	101
COCC(=O)NCC1CCN(Cc2ccsc2)CC1	155
Cc1noc(C)c1CN1CCCCC1c1nc(-c2ccccc2)no1 (stereo not given)	11.76
CN1N=C(C(=O)N2CCCC(CCc3ccccc3)C2)CCC1=O (stereo not given)	-44.22
CC(C)N1CCCC(C(=O)NCCCc2cnn(C)c2)C1 (stereo not given)	-2.763
CCOCC1c2c(ncn2C(C)C)CCN1C(=O)C1CC1 (stereo not given)	9.389
CSC1(CNc2ncc(Br)cn2)CCOCC1	-8.791
O=C(O)C(F)(F)F.O=C(O)C(F)(F)F.O[C@@H]1CCN(CC2CCOC2)[C@H]1Cc1cccnc1 (stereo not given in full)	3.217
Cc1nn(C)c(C)c1C1CCCN1Cc1nc(-c2ccco2)oc1C (stereo not given)	-2.901
Cc1cc(C)n(CC(C)NCc2cnc3c(C)cccn23)n1 (stereo not given)	-11.8
CCCN1C(=O)C2(CCCCC2)NC1c1c[nH]nc1-c1cccnc1 (stereo not given)	-6.37
Cc1nc2c(c(NC(C)C)n1)CCN(C(=O)CCO)CC2	103
CC(C)=CCN1CCNC(=O)C1CC(=O)N1CCc2sccc2C1 (stereo not given)	13
N#Cc1ccc(CN2CCC(CCc3ccc(O)cc3)CC2)cc1	-49.48
COC(=O)CCNC(=O)c1nnn(-c2ccc(C)cc2)c1C1CC1	120.1
Cc1nccc(C2CN(Cc3ccc(-c4ccccc4C(=O)O)o3)C2)n1	137.2
N#Cc1ccc(OCCOc2ccccc2C(=O)N2CCOCC2)cc1	2.422
COC(=O)CCCNC(=O)c1cc(COc2cncc(Cl)c2)on1	3.929
O=C(NCc1ccco1)[C@@H]1C[C@H]2OCC[C@H]2N(c2ncc(F)cn2)C1	12.25
CC(CCc1ccccc1)NC(=O)CN1CCOCC1 (stereo not given)	-21.53
COc1ccc(C(=O)N2CCC(c3nccn3C(C)C)CC2)cc1OC	-4.969
CN(C)C(=O)NC1COC2(CCN(S(=O)(=O)c3ccccc3)CC2)C1 (stereo not given)	5.169

SMILES	Percent Effect [%]
CN(C)C(=O)CN1C[C@H]2CCN(c3ncccn3)CC[C@H]2S1(=O)=O.O=C(O)C(F)(F)F	-3.991
Cc1nc(C)n(CC2CN(c3ncccn3)Cc3nccn3C2)n1 (stereo not given)	9.978
CNC(=O)c1n[nH]c2c1C(c1cccc3[nH]ccc13)CC(=O)N2 (stereo not given)	8.838
Cc1cc(NC(=O)c2nc(N3CCCC3)ncc2Cl)ccc1Br	7.259
Cc1ccc(C(=O)NC2CCN(C(C)C)C2)c(=O)[nH]1 (stereo not given)	89.09
CCC(C)C(=O)NCc1cc(Br)c(OC)c(OC)c1 (stereo not given)	-3.921
Cn1c(C2CCCN2C(=O)CN2CSCC2=O)nc2ccccc21 (stereo not given)	-5.788
CCOCc1ccc(CNc2nc(OC)ncc2Cl)cc1	-6.174
Cc1cccc(CN2C[C@@H]3CCCO[C@@H]3[C@H](Nc3ccccn3)C2)n1	113.7
Cc1cccc(S(=O)(=O)N2C[C@H]3C[C@H](C(=O)N(C)C)[C@@H](C2)O3)c1	-13.43
COCCN1CC(Nc2nc(C3CCCC3)nc3c2cnn3C)CC1=O (stereo not given)	-0.7638
c1ccc(-c2nc3c(c(NCc4nnc5n4CCC5)n2)CCNC3)cc1	90.53
COc1c(C2CCCN2C(=O)c2ccc3cc[nH]c3c2)c(C)nn1C (stereo not given)	-0.02537
CCC(C(=O)NCc1ccncc1)N(c1ccc(F)cc1)S(C)(=O)=O (stereo not given)	-11.09
CCOC(=O)c1cc2c(=O)[nH]c(=O)n(CCc3ccccc3)c2nc1C	-3.034
OCC1COCCN(c2ncccc2C(F)(F)F)C1 (stereo not given)	17.46
Cc1nn(C)c(C)c1C1CCCN1Cc1cn2ccsc2n1 (stereo not given)	7.69
COc1ccc(OCc2cc(C(=O)N3CCOCC3)n[nH]2)c(Cl)c1	-1.083
Cn1cnnc1CNC(=O)Nc1cc(C(F)(F)F)c[nH]c1=O	-11.16
Cn1cc(CN2CCC[C@]3(C[C@H](Oc4ncccc4F)CO3)C2)cn1.O=C(O)C(F)(F)F.O=C(O)C(F)(F)F	108.2
CCCOC1CCCN(C(=O)c2ccnnc2)C1 (stereo not given)	0.837
Cc1nc(CN2CC[C@H](OCC3CC3)[C@@H]2Cc2cccnc2)cs1.O=C(O)C(F)(F)F.O=C(O)C(F)(F)F	110.4
